Measured values published in PubChem BioAssay.
Activity calls are given as the source filed them. Unless noted, no rule for the calls is given here.

How the values were obtained:
[1] = A549 cell viability effects, profiling panel, calcein-AM fluorescence, 48 h, basal (AID 1162); settings: higher = more signal; also: test concentration not given here
[2] = adipocyte viability effects, profiling panel, cell-based, 3T3-L1 adipocytes, calcein-AM fluorescence, 48 h, basal (AID 1163); settings: 3T3-L1 adipocytes viability, higher = more signal; also: test concentration not given here
[3] = HepG2 cell viability effects, profiling panel, calcein-AM fluorescence, 48 h, basal (AID 1164); settings: higher = more signal; also: test concentration not given here
[4] = MM1S cell viability effects, profiling panel, calcein-AM fluorescence, 48 h, basal (AID 1165); settings: higher = more signal;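 also: viability of MM1S multiple myeloma cells under basal unstimulated conditions; test concentration not given here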
[5] = basal RPMI8226 viability, no added stimulus, profiling panel, cell-based, calcein-AM fluorescence, 48 h, PK04 Diversity Set (AID 1166); settings: RPMI8226 myeloma viability, higher = more signal;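 also: cells grown under basal conditions without added stimulus; test concentration not given here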
[6] = basal HepG2 mitochondrial membrane potential changes, profiling panel, cell-based, JC-1 fluorescence, 24 h, 100 nL compound (AID 1167); settings: higher = more signal; also: test concentration not given here
[7] = basal 3T3-L1 adipocyte mitochondrial potential changes, profiling panel, cell-based, JC-1 fluorescence, 3T3-L1 adipocytes, 24 h, 100 nL compound (AID 1168); settings: JC-1 mitochondrial fluorescence, higher = more signal, called active from +8 up or from −8 down; also: test concentration not given here
[8] = basal RPMI8226 mitochondrial membrane potential changes, profiling panel, cell-based, JC-1 fluorescence, 24 h, 100 nL compound (AID 1169); settings: RPMI8226 myeloma, JC-1 mitochondrial potential fluorescence, higher = more signal; also: test concentration not given here
[9] = basal MM1S mitochondrial membrane potential changes, profiling panel, cell-based, JC-1 fluorescence, 24 h, 100 nL compound (AID 1170); settings: higher = more signal; also: test concentration not given here
[10] = A549 lung cancer cell viability effects, profiling panel, resazurin fluorescence, 24 h, PK04 Diversity Set (AID 1171); settings: higher = more signal, called active from +8 up or from −8 down; also: test concentration not given here
[11] = HepG2 liver cancer cell viability effects, profiling panel, resazurin fluorescence, 24 h, PK04 Diversity Set (AID 1172); settings: higher = more signal; also: test concentration not given here
[12] = basal S. cerevisiae growth modulation, no modifier, primary screen, OD600, strain BY4716, 24 h, basal condition (AID 1173); settings: OD600, 24 h, higher = more signal, called active from +8 up or from −8 down
[13] = MM1S myeloma cell viability, profiling panel, resazurin fluorescence, basal, 24 h, PK04 Diversity Set (AID 1174); settings: higher = more signal, called active from +8 up or from −8 down;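 also: MM1S multiple myeloma cell line; test concentration not given here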
[14] = biological target: Dihydroorotate dehydrogenase (quinone), mitochondrial (Plasmodium falciparum (isolate 3D7)) (UniProt Q08210); assay: PfDHODH enzyme inhibitors, primary screen, biochemical, C-terminal His tag, absorbance 600 nm (AID 1175); settings: DCIP absorbance 600 nm, higher = more signal, called active from +8 up or from −8 down;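 also: recombinant parasite enzyme with a five histidine tag at its C terminus; test concentration not given here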
[15] = P. aeruginosa biofilm formation inhibitors, primary screen, strain PAO1, LB-PBS medium, absorbance 600 nm (AID 1176); also: test concentration not given here; settings: P. aeruginosa PAO1 growth/biofilm, A600, 12 h; higher = more signal
[16] = S. cerevisiae RM11-1a growth modifiers, primary screen, strain RM11-1a, OD600, basal, 24 h (AID 1177); settings: OD600, 24 h, higher = more signal, called active from +8 up or from −8 down;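 also: cultures grown under basal conditions with no added stressor; test concentration not given here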
[17] = E. coli acrAB mutant growth effects, primary screen, E. coli filamentation inducers, strain DRC39, OD650, 24 h (AID 1178); settings: higher = more signal, called active from +8 up or from −8 down;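 also: growth measured as culture turbidity by optical density at 650 nm; test concentration not given here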
[18] = E. coli acrAB mutant growth effects, primary screen, E. coli filamentation inducers, strain DRC39, OD650, 48 h (AID 1179);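 also: screen aims at cell division blockers that make cells filament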; settings: E. coli DRC39 delta-acrAB growth, higher = more signal, called active from +8 up or from −8 down
[19] = RPMI8226 myeloma cell viability, profiling panel, resazurin fluorescence, basal, 24 h, PK04 Diversity Set (AID 1180); settings: higher = more signal;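 also: RPMI8826 multiple myeloma cell line at 5000 cells per well; test concentration not given here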
[20] = biological target: E3 ubiquitin-protein ligase XIAP (Homo sapiens) (UniProt P98170); assay: XIAP binders, primary screen, biophysical, small-molecule microarray, fluorescence 635 nm (AID 1181); settings: small-molecule microarray binding, higher = more signal;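 also: score merges 667 nm emission and signal to noise over triplicate slides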
Sequence of E3 ubiquitin-protein ligase XIAP (Homo sapiens) (P98170 whole entry, looked up): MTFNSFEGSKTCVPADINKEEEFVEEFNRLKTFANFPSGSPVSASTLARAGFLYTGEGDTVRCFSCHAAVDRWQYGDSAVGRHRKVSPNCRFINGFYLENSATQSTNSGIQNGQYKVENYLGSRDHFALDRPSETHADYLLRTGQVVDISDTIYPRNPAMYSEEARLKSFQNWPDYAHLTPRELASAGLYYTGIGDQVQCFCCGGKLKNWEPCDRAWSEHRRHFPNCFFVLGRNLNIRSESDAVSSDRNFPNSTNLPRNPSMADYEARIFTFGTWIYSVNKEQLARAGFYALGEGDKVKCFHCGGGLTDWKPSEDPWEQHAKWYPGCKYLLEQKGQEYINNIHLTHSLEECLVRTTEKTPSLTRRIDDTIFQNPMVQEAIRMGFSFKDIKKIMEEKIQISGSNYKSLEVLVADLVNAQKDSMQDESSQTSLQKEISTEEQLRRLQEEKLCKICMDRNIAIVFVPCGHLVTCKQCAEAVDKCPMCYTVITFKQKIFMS

Sequence of Dihydroorotate dehydrogenase (quinone), mitochondrial (Plasmodium falciparum (isolate 3D7)) (Q08210 whole entry, looked up): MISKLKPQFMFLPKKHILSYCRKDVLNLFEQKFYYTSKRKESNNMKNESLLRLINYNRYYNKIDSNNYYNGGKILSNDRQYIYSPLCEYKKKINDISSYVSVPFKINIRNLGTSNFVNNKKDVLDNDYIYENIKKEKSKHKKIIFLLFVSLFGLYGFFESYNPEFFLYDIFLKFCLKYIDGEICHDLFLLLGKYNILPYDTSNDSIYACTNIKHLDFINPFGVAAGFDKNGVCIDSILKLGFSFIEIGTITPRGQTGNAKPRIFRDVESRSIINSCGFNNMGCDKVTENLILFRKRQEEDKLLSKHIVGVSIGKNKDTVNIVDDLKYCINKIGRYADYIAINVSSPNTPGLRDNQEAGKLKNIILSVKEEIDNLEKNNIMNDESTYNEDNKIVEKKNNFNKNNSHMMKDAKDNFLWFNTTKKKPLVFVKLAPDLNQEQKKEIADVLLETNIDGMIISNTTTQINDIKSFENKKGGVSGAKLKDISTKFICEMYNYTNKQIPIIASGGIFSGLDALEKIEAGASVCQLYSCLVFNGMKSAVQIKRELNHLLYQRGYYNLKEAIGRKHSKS

| SMILES | z-score [1] | z-score [2] | z-score [3] | z-score [4] | z-score [5] | z-score [6] | z-score [7] | z-score [8] | z-score [9] | z-score [10] | z-score [11] | z-score [12] | z-score [13] | composite z-score [14] | z-score [15] | z-score [16] | z-score [17] | z-score [18] | z-score [19] | composite z-score [20] |
| --- | --- | --- | --- | --- | --- | --- | --- | --- | --- | --- | --- | --- | --- | --- | --- | --- | --- | --- | --- | --- |
| COC(=O)C(CC#Cc1ccc2c(c1)[C@]1(C(=O)N2)[C@H](c2ccc(O)cc2)N2[C@H](c3ccccc3)[C@H](c3ccccc3)OC(=O)[C@H]2[C@@H]1C(=O)N1CCCCCCC1)C(=O)OC | 1.58 | 0.581 | 1.98 | 0.362 | -2.56 | 0.945 | -0.174 (inactive) | -0.799 | -0.158 | -0.636 (inactive) | -0.123 | 0.303 (inactive) | -0.961 (inactive) | -7.28 (inactive) | 1.6 (inactive) | 0.27 (inactive) | 0.196 (inactive) | -0.0767 (inactive) | -3.94 | 0.557 |
| COCCCNC(=O)[C@@]1(Sc2ccc(C)cc2)CC(=O)N(C(C)C)[C@@H]1c1ccc(CO)cc1I | 0.781 | 1.74 | -1.16 | -2.2 | -2.38 | 0.544 | -0.0068 (inactive) | -0.205 | -2.75 | 0.534 (inactive) | -0.312 | -3.22 (inactive) | -2.35 (inactive) | -0.642 (inactive) | 0.394 (inactive) | -1.82 (inactive) | 0.0841 (inactive) | -0.0194 (inactive) | -1.97 | -0.37 |
| CC(CO)N1C(=O)[C@@H]2[C@H]3C(=O)OCC=C[C@H]3OC23C=CCN(c2ccc(Cl)cc2)C(=O)[C@@H]13 (stereo not given in full) | 0.0473 | 0.311 | 0.336 | 0.829 | -0.485 | -0.321 | -0.574 (inactive) | -0.818 | 0.0977 | 0.957 (inactive) | 0.909 | -0.414 (inactive) | 0.675 (inactive) | -0.647 (inactive) | -0.897 (inactive) | 0.0289 (inactive) | 0.864 (inactive) | 0.734 (inactive) | 0.282 | -0.394 |
| COc1cc2c(cc1O)C(c1ccc(CN3CCCC3)cc1)N(C)CC2 (stereo not given) | 0.105 | -0.582 | 0.339 | 0.752 | 0.0578 | 0.224 | 0.585 (inactive) | 0.224 | -0.699 | -1.18 (inactive) | -0.392 | 0.447 (inactive) | -1.36 (inactive) | -0.65 (inactive) | -0.255 (inactive) | 0.697 (inactive) | 0.0615 (inactive) | 0.382 (inactive) | -0.891 | 0.415 |
| CC(C)CNC(=O)[C@@H]1c2ccccc2C(=O)N(C2CCCCC2)[C@H]1c1ccc(CO)cc1 | 2.93 | 0.258 | 1.41 | 0.0402 | 0.424 | 4.35 | 1.16 (inactive) | 0.301 | -0.605 | 2.26 (inactive) | 1.12 | -0.664 (inactive) | 1.5 (inactive) | 0.246 (inactive) | 0.292 (inactive) | -1.22 (inactive) | 1.49 (inactive) | 1.59 (inactive) | 1.34 | -0.234 |
| CC(C)C[C@@H]1NC(=O)CNC(=O)[C@@]23C(=O)N[C@@H](Cc4ccccc4)C2[C@H](C)[C@@]2(C)O[C@H]2C3/C=C/C/C=C\CNC1=O (stereo not given in full) | -0.692 | 0.404 | -0.262 | 0.0565 | -0.939 | -0.513 | 0.00154 (inactive) | -0.385 | -0.181 | 0.547 (inactive) | 0.544 | 0.205 (inactive) | 0.339 (inactive) | 0.084 (inactive) | 1.31 (inactive) | 0.0082 (inactive) | 0.387 (inactive) | 0.394 (inactive) | 0.663 | -0.164 |
| C=CCNC(=O)[C@@H]1[C@H]2C(=O)O[C@H](c3ccccc3)[C@H](c3ccccc3)N2[C@H](c2ccc(OCCO)cc2)[C@@]12C(=O)N(C(=O)OCCOC)c1ccc(C#CCCO)cc12 | 2.85 | 1.86 | 1.22 | 0.485 | 0.927 | -0.435 | 1.27 (inactive) | -0.709 | -1.07 | -0.477 (inactive) | 0.266 | -0.153 (inactive) | 0.423 (inactive) | -0.767 (inactive) | 2.16 (inactive) | 1.55 (inactive) | 0.756 (inactive) | 0.298 (inactive) | 1.04 | -0.0161 |
| COCCOC(=O)N1C(=O)[C@@]2(c3cc(C#CCCO)ccc31)[C@H](C(=O)N1CCCCCCC1)[C@H]1C(=O)O[C@H](c3ccccc3)[C@H](c3ccccc3)N1[C@@H]2c1ccccc1OCCO | 0.862 | 1.45 | 0.566 | -2.12 | -1.62 | -0.292 | -0.0643 (inactive) | -0.815 | -0.513 | 1 (inactive) | -0.0873 | 0.348 (inactive) | 0.413 (inactive) | -0.0989 (inactive) | 0.898 (inactive) | 0.881 (inactive) | -0.759 (inactive) | -0.359 (inactive) | 0.3 | 0.113 |
